Data from PubChem BioAssay (NCI).
The panel holds about 83,000 compounds, 20% with a hit somewhere; the sample as a whole holds those more often.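 Compound tested at a single concentration for 48 hours in 96-well plates; a percent growth value below 10 was scored as active.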 Activity calls are given as the source filed them.

Tested on: PC-3 prostate
Experiment: NCI-60 one-dose screen, 48 h (100 = growth as untreated, 0 = no growth, -100 = all killed)
Conditions: 10 µM unless noted
Method: Growth inhibition of the PC-3 human tumor cell line is measured as a screen for anti-cancer activity. Cells are grown in 96 well plates and exposed to the test compound for 48 hours. Compounds are tested at a single concentration, which is 10^-5 M for most compounds. The reported endpoint is percent growth (GI% or GIPRCNT), where numbers from 0 - 100% represent growth inhibition, and numbers from -100% - 0 represent cell death. For example, a value of 40 represents 60% growth inhibition. A value of 0 means no net growth occurred over the course of the experiment. A value of -40 indicates 40% of cells at the beginning of the experiment died by the end of the experiment. A value of -100 means all cells are dead at the end of the experiment.
NCI-60 Human Tumor Cell Lines Screen was performed using the standard one-dose NCI protocol, which is described in more detail at https://dtp.cancer.gov/discovery_development/nci-60/default.htm.
Compounds with GIPRCNT values below 10 were considered active. Activity score was based on GIPRCNT using the following formula: […]
Score is 0 for GIPRCNT values of 100 or above, 50 for GIPRCNT values of 0, and 100 for GIPRCNT values of -100.

Structure (SMILES)	growth
COc1ccc(S(=O)(=O)NCCCNc2nccc(-n3cnc4ccccc43)n2)cc1	89.7% (inactive)
CCCC(=O)NC(c1cccnc1)c1cc(C(C)=O)c2cccnc2c1O (stereo not given)	39.2% (inactive)
CCN1C(=O)N(CC)C2C1NN=C1SC(c3ccccc3)=CC(=O)N12 (stereo not given)	17.1% (inactive)
CS(=O)(=O)c1nccc(-c2c(-c3ccc(F)c(OCCc4ccc(F)cc4)c3)nc3sccn23)n1	-62.2% (active)
NS(=O)(=O)c1ccc(Nc2nc(N/N=C/c3ccc([N+](=O)[O-])cc3)nc(Nc3ccccc3)n2)cc1	50.2% (inactive)
CCn1c2ccc(/C=N/OCCCN(C)C)cc2c2cc(/C=N/OCCCN(C)C)ccc21	32.4% (inactive)
COc1cc2c3c(n(CCCN4CCCCC4)c(=O)c2cc1OC)-c1cc2c(cc1C3=O)OCO2	-87% (active)
Oc1ccccc1-c1nnc(SCc2ccc(O)c3ncccc23)o1	19.2% (inactive)
Cc1cc(-c2ccc3nc(N)sc3c2)nc2ccc3[nH]ncc3c12	62.5% (inactive)
O=C(Nc1ccccc1)Nc1nc2ccc([N+](=O)[O-])cc2s1	4% (active)
N/C(=N\c1nc2c(Cl)cccc2s1)C(Cl)(Cl)Cl	65% (inactive)
O=c1c2c(O)cccc2oc2c3c(cc(O)c12)O[C@H]1OC=C[C@@H]31	90.1% (inactive)
O=C(CCCCCCN1CC(=O)N2[C@@H](c3cccc(Cl)c3)c3[nH]c4ccccc4c3C[C@H]2C1=O)NO	42.6% (inactive)
CS(=O)(=O)c1ccc2c(c1)c1c(n2C(=O)c2ccc(Cl)cc2)CCCC1	22.7% (inactive)
Oc1ccc(CSc2nnc(-c3ccc(Oc4ccccc4)cc3)o2)c2cccnc12	20.4% (inactive)
Cc1[nH]nc2ccc(-c3nc4cnc(N5CCN(C)CC5)cn4c3Nc3ccc(F)cc3Br)cc12	47.6% (inactive)
O=C(CCCCCCN1CC(=O)N2[C@@H](c3cccc(Br)c3)c3[nH]c4ccccc4c3C[C@H]2C1=O)NO	32.8% (inactive)
O=C(CCCCCCN1CC(=O)N2[C@@H](c3cc(F)cc(F)c3)c3[nH]c4ccccc4c3C[C@H]2C1=O)NO	48.5% (inactive)
CC(=O)NC(C)(C)C(=O)N1CCC[C@H]1C(=O)NC(C)(C)C(=O)N[C@@H](C)C(=O)NC(C)(C)C(=O)N[C@@H](C)C(=O)N[C@@H](CCC(N)=O)C(=O)NC(C)(C)C(=O)N[C@H](C(=O)NC(C)(C)C(=O)NCC(=O)N[C@@H](CC(C)C)C(=O)NC(C)(C)C(=O)N1CCC[C@H]1C(=O)N[C@H](C(=O)NC(C)(C)C(=O)NC(C)(C)C(=O)N[C@@H](CCC(N)=O)C(=O)N[C@@H](CCC(N)=O)C(=O)N[C@H](CO)Cc1ccccc1)C(C)C)C(C)C	28.3% [4.25 µM] (inactive)
N#C/C(=C\c1ccc(-c2ccc(F)cc2)o1)C(=O)Nc1ncc(Cc2ccc(Cl)cc2Cl)s1	1.25% (active)

Structure (SMILES)	growth
O=C1c2c(c3c4cccnc4[nH]c3c3ccc4ccccc4c23)C(=O)N1CCN1CCNCC1	66.8% (inactive)
COc1cc2c3c(n(CCCNC4CCCC4)c(=O)c2cc1OC)-c1cc2c(cc1C3=O)OCO2	-84.7% (active)
O=C(Nc1cccc(Cl)c1)Nc1nc2ccc(-c3cccc4ccccc34)cc2s1	24.9% (inactive)
COc1ccc(NC(=O)Cn2cc(CN3C(=O)c4ccc([N+](=O)[O-])cc4C3=O)nn2)cc1	98.6% (inactive)
CN1C(=O)/C(=C/C=C/c2ccco2)SC1=S	80% (inactive)
COc1ccc(N)cc1C(=O)Nc1cccc(-c2cc(=O)c3c(OC)c(OC)c(OC)cc3o2)c1	74.1% (inactive)
O=S(=O)(Nc1cc(Cl)c(F)c(Cl)c1)c1ccc(-c2cnc(C3CC3)o2)cc1	25.2% (inactive)
CN1C(=O)N(C)C2Nn3c(s/c(=C\c4ccccn4)c3=O)=NC21 (stereo not given)	99.1% (inactive)
CCOP(=O)(OCC)OC[C@]12CCC(C)(C)C[C@H]1C1=CC[C@@H]3[C@@]4(C)C/C(=C\c5cccnc5)[C@H](OP(=O)(OCC)OCC)C(C)(C)[C@@H]4CC[C@@]3(C)[C@]1(C)CC2	15.6% (inactive)
Cc1csc(Nc2cccc(Nc3nc(C)cs3)c2)n1	77.1% (inactive)
O=C(NCCNc1cc(-c2cn(-c3ccccc3)nc2-c2cccc(O)c2)ccn1)Nc1ccc(Cl)c(C(F)(F)F)c1	42.2% (inactive)
CNC(=O)c1cc(Oc2ccc3nc(NC(=O)c4cccc(C(F)(F)F)c4)sc3c2)ccn1	102% (inactive)
CCOC(=O)c1c(NCC(=O)Nc2cccc(Cl)c2)sc2c1CCCC2	73.6% (inactive)
C=CCn1c(SCC(=O)Nc2cccc(C(=O)/C=C/c3cccc([N+](=O)[O-])c3)c2)nc2ccccc2c1=O	87.4% (inactive)
C=CCn1c(SCC(=O)c2ccc(OC)cc2)nnc1-c1ccc(OC)cc1	99.6% (inactive)
CCN(CC)CCN1C(=O)c2c(c3c4cccnc4[nH]c3c3ccc4ccccc4c23)C1=O	59.2% (inactive)
COc1cc2c3c(n(CCCN4CCCC4)c(=O)c2cc1OC)-c1cc2c(cc1C3=O)OCO2	-64.5% (active)
C=CCn1c(SCC(=O)Nc2ccc(OC)cc2)nnc1-c1ccc(Cl)cc1	95.1% (inactive)
C#CCOc1ccccc1C(Nc1ccccc1)c1nnnn1C1CCCCC1 (stereo not given)	92.6% (inactive)
C=C(C)[C@@H]1CC[C@]2(C(=O)NCCCN(CCC#N)CCC#N)CC[C@]3(C)[C@H](CC[C@@H]4[C@@]5(C)CCC(=O)C(C)(C)[C@@H]5CC[C@]43C)[C@@H]12	93.1% (inactive)
